A word on the inhibition: it is the change of the read-out against control, counted positive when it falls.

Structures are written as SMILES. Calls of active or inactive are those of the source.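 The calls were made as follows, unless noted: active = inhibition of the reporter signal at or above 50%; inactive = inhibition below 50%.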

Experiment [1] in a line: inhibitors of TNFa-induced NFkB p65 translocation, primary screen, imaging, HUVEC, MLSMR starter and 10KST1 sets (AID 438;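 active = inhibition above 20% together with a positive visual image hit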;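 also: compound added about 3h40 before a 20 min TNFalpha stimulation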;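 as to inhibition: signal is the nuclear over cytoplasmic p65 intensity ratio per well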). As to conditions: HUVEC TNFa-induced p65 nuclear translocation; cell count: measured here: nuclei count (cytotoxicity indicator), at 2.08 µM; inhibition: at 2 µM, stronger effect = higher value, 0% TNFa-plus-vehicle, 100% no-TNFa wells.
The nature of experiment [2]: inhibitors of mutant huntingtin aggregation, primary screen, imaging, exon1htt(103Q)mCFP cells, high-content imaging (AID 483;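 active = visual image review flags a hit and inhibition of aggregation exceeds 20%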;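 also: compound exposure lasted 3 days before fixation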;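 as to nuclei count: percent of the per-plate median nuclei count of sample wells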). As to conditions: exon1htt(103Q)mCFP cell line, aggregate imaging, at 2 µM; inhibition of aggregation: stronger effect = higher value; nuclei count: measured here: cell count, toxicity.
Experiment [3] is described as follows: inhibitors of E-selectin induction by TNFa, primary screen, imaging, HUVEC, immunofluorescence, MLSMR starter and 10KST1 sets (AID 487;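 active = visually confirmed hit in the image check and inhibition above 20%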;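 as to inhibition: signal is fraction of cell area covered by stained E-selectin grains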;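 as to nuclei count: 100% = median nuclei count of all wells on the same plate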). To be noted: HUVEC TNFalpha-induced E-selectin immunofluorescence imaging, at 2 µM; inhibition: stronger effect = higher value; nuclei count: measured here: cell number, toxicity.
The target in experiment [4] is Voltage-gated potassium channel subunit beta-2 (Rattus norvegicus) (UniProt P62483). Briefly: KvBeta enzyme negative modulators, primary screen, biochemical, NADPH fluorescence (AID 622;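 active = fluorescence slope higher than the sample average by over 3 SD, cut at about -0.22 in these data, passing the limit was not always enough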;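 also: slope of raw intensity against log time taken from 70 to 1610 s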). As to conditions: recombinant KvBeta, 4-cyanobenzaldehyde reduction, at 10 µM, stronger effect = higher value.
Voltage-gated potassium channel subunit beta-2 (Rattus norvegicus), sequence (P62483 whole entry, looked up): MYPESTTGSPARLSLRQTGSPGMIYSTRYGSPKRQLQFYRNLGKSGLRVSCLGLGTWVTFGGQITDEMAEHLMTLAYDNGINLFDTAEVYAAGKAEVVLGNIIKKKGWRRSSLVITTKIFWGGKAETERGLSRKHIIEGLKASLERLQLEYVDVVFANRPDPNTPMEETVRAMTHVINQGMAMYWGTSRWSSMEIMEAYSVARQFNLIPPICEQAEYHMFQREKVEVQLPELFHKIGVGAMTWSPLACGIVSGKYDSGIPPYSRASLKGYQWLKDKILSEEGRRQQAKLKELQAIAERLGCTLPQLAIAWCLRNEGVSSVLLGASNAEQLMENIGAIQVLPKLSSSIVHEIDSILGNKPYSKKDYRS
The target is the same in experiment [5]. The experiment is described as follows: KvBeta positive modulators, primary screen, biochemical, NADPH fluorescence (AID 623;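 active = NADPH fluorescence slope more negative than the mean of all samples by about 3 SD, 99.7% confidence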;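 also: fluorescence intensity change per second fitted from 20 to 320 s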). As to conditions: Recombinant KvBeta, NADPH fluorescence decrease slope, 10 min; at 10 µM; stronger effect = lower value.
Experiment [6] has as its target Alpha-2C adrenergic receptor (Homo sapiens) (UniProt P18825). Briefly: modulators of alpha2C/GIRK thallium flux, primary screen, cell-based, HEK293 alpha2C/GIRK1/2 (AID 624;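 active = fluorescence slope after compound addition differing from the mean of all screened samples at 99.7% confidence, in either direction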;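 also: slope of fluorescence ratio to pre-addition baseline per second over 15 to 24 s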). As to conditions: thallium flux BTC fluorescence, at 10 µM, actives lie on both sides.
A short description of experiment [7]: inhibitors of Sendai virus-induced IRF3 signaling, primary screen, TLR/RLR signaling modifier project, cell-based, Sendai virus stimulus, luciferase, 10K MLSCN set (AID 602276;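 active = inhibition at or above 50% at 10 µM; inactive = inhibition below 50%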;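 also: firefly luciferase from ISG56 promoter only with Renilla not read in this screen; 0% = Sendai virus plus DMSO and 100% = medium plus DMSO without virus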). As to conditions: HEK293 RL24 IRF3 luciferase reporter, at 10 µM, stronger effect = higher value. In general terms: A reporter such as luciferase makes a cellular process visible.
The nature of experiment [8]: inhibitors of poly I:C-induced TLR3 signaling, primary screen, cell-based, poly I:C stimulus, luciferase, 10K MLSCN set (AID 602277). As to conditions: HEK293-TLR3 RL24 IRF3 luciferase reporter, at 10 µM, stronger effect = higher value.

Alpha-2C adrenergic receptor (Homo sapiens), sequence (P18825 whole entry, looked up): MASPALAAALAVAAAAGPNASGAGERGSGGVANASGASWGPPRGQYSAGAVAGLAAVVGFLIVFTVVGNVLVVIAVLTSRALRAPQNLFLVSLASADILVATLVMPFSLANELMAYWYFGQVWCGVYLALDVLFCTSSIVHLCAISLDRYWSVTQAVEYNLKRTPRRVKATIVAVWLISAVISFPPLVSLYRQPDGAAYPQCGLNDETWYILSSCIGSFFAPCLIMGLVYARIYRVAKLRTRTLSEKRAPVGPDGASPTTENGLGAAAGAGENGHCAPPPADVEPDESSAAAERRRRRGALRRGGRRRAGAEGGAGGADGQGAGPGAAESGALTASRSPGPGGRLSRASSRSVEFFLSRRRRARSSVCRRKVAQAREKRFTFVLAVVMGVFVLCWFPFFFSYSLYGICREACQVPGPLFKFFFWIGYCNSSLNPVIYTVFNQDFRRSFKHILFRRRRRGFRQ

Turning to `CCCCc1ccc(NC(=O)C2CCCO2)cc1` (centres undefined), in experiment [1], the cell count was found to be 387. The inhibition in experiment [1] is -1.8% (inactive); in experiment [3], -122% (inactive); in experiment [7], -42.7% (inactive); in experiment [8], -136% (inactive). For the same molecule, the inhibition of aggregation in experiment [2] is -7.2% (inactive). In addition, the figures for the nuclei count in experiment [2] and in experiment [3] were 105% and 98.5%, respectively. In addition, in experiment [4], the fluorescence slope was -0.376 (inactive). Also, the NADPH fluorescence slope in experiment [5] was -3e-05 (inactive). Moreover, the slope in experiment [6] was 0.00635 (inactive).
In the case of `c1ccc(CCc2nc(-c3cccnc3)no2)cc1`, in experiment [1], the cell count was found to be 647. In addition, the inhibition in experiment [1] is 3.1% (inactive); in experiment [3] it was -102% (inactive); in experiment [7], -30.7% (inactive); in experiment [8], -90.7% (inactive). In experiment [2], the inhibition of aggregation was 5% (inactive). Also, the nuclei count in experiment [2] is 93%; in experiment [3], 132%. Besides, the fluorescence slope in experiment [4] is -0.636 (inactive). For the same molecule, in experiment [5], the NADPH fluorescence slope is 1.1e-05 (inactive). In addition, the slope in experiment [6] is 0.00345 (inactive).
Consider `CCOC(=O)N1CCN(C(=O)c2ccc(CS(=O)(=O)c3ccc(OC)cc3)o2)CC1`, for which the cell count in experiment [1] was 516. Further, the inhibition in experiment [1] was 2% (inactive); in experiment [3], 8.5% (inactive); in experiment [7], 14.8% (inactive); in experiment [8] it was 23.8% (inactive). The inhibition of aggregation in experiment [2] is -23.5% (inactive). Besides, the nuclei count is 90.7% in experiment [2] and 133% in experiment [3]. The fluorescence slope in experiment [4] was -0.39 (inactive). In addition, in experiment [5], the NADPH fluorescence slope was 2.2e-05 (inactive). In addition, the slope in experiment [6] is 0.0059 (inactive).
Regarding `CCN1C(=C2C(=O)c3ccccc3C2=O)C=Cc2ccccc21`, the cell count in experiment [1] came out at 347. The inhibition in experiment [1] is 23.3% (active); in experiment [3], -27.1% (inactive); in experiment [7] it was -14.8% (inactive); in experiment [8], -27.9% (inactive). In experiment [2], the inhibition of aggregation is -4% (inactive). Moreover, the nuclei count in experiment [2] is 107%; in experiment [3], 117%. Moreover, the fluorescence slope in experiment [4] was -0.284 (inactive). In experiment [5], the NADPH fluorescence slope was -1.4e-05 (inactive). Moreover, the slope in experiment [6] is 0.00581 (inactive).
With `COC(=O)c1nc(N)sc1-c1ccccc1`, in experiment [1], the cell count came out at 592. For the same molecule, the inhibition in experiment [1] was 7.2% (inactive); in experiment [3], 4.8% (inactive); in experiment [7], 11.7% (inactive); in experiment [8], 37.7% (inactive). In addition, the inhibition of aggregation in experiment [2] is 9.3% (inactive). The nuclei count was 99.9% in experiment [2] and 101% in experiment [3]. Also, the fluorescence slope in experiment [4] is -0.352 (inactive). Moreover, the NADPH fluorescence slope in experiment [5] was 2.3e-05 (inactive). In addition, the slope in experiment [6] is 0.00535 (inactive).
With `CCC(C)(C)n1nnnc1C(c1ccc(OC)c(OC)c1)N1CCN(c2ccccc2)CC1` (centres undefined), the cell count in experiment [1] is 252. For the same molecule, the inhibition was 10.9% (inactive) in experiment [1], 1.7% (inactive) in experiment [3], 18.8% (inactive) in experiment [7] and 39.6% (inactive) in experiment [8]. The inhibition of aggregation in experiment [2] was 0.9% (inactive). The values for the nuclei count in experiment [2] and in experiment [3] were 80.9% and 94.4%, respectively. For the same molecule, the fluorescence slope in experiment [4] was -0.473 (inactive). Also, the NADPH fluorescence slope in experiment [5] is -0.000151 (inactive). In experiment [6], the slope is 0.0062 (inactive).
For the molecule `COc1ccc(C(=O)CSc2nc(C)cc(=O)[nH]2)cc1`, the cell count in experiment [1] came to 291. For the same molecule, the inhibition in experiment [1] was 6.5% (inactive); in experiment [3], 43.1% (inactive); in experiment [7] it was 14.8% (inactive); in experiment [8], 9.5% (inactive). The inhibition of aggregation in experiment [2] is 13.9% (inactive). The values for the nuclei count in experiment [2] and in experiment [3] were 92.1% and 98.7%, respectively. In addition, in experiment [4], the fluorescence slope is -0.506 (inactive). Moreover, the NADPH fluorescence slope in experiment [5] was 2.1e-06 (inactive). Also, the slope in experiment [6] is 0.0048 (inactive).
For the molecule `CCc1cc2c(=O)c(-c3nc4ccccc4[nH]3)coc2c(CN2CCC(C)CC2)c1O`, the cell count in experiment [1] came out at 708. Moreover, the inhibition is -7.9% (inactive) in experiment [1], 15.3% (inactive) in experiment [3], 7.38% (inactive) in experiment [7] and 5.36% (inactive) in experiment [8]. Besides, in experiment [2], the inhibition of aggregation is 11.5% (inactive). Further, the nuclei count in experiment [2] was 102%; in experiment [3], 107%. For the same molecule, the fluorescence slope in experiment [4] is -0.552 (inactive). Further, the NADPH fluorescence slope in experiment [5] is -3.1e-05 (inactive). For the same molecule, the slope in experiment [6] was 0.00554 (inactive).
Take `CCOc1cc2[nH]c(=S)n(CC3CCCO3)c(=O)c2cc1OCC` (centres undefined): the cell count in experiment [1] was 317. The inhibition was -0.5% (inactive) in experiment [1], -51.1% (inactive) in experiment [3], -8.82% (inactive) in experiment [7] and 15.8% (inactive) in experiment [8]. In addition, in experiment [2], the inhibition of aggregation was 1% (inactive). For the same molecule, the results for the nuclei count in experiment [2] and in experiment [3] were 104% and 115%, respectively. Moreover, the fluorescence slope in experiment [4] is -0.491 (inactive). Moreover, the NADPH fluorescence slope in experiment [5] is 4e-05 (inactive). The slope in experiment [6] is 0.00618 (inactive).
As for `O=C(NCc1ccccc1)N[C@@H](Cc1ccccc1)C(=O)O`, in experiment [1], the cell count amounted to 666. The inhibition is 6.9% (inactive) in experiment [1], 4.5% (inactive) in experiment [3], 10.6% (inactive) in experiment [7] and 33.8% (inactive) in experiment [8]. In addition, the inhibition of aggregation in experiment [2] is -0.3% (inactive). For the same molecule, the nuclei count in experiment [2] amounted to 116%; in experiment [3] it was 111%. The fluorescence slope in experiment [4] was -0.43 (inactive). Besides, the NADPH fluorescence slope in experiment [5] is -4.1e-05 (inactive). Moreover, in experiment [6], the slope is 0.00384 (inactive).
Turning to `COCCN(CCOC)C(=O)c1sc2nc(-c3ccccc3)cn2c1C`, in experiment [1], the cell count was determined as 752. In addition, the inhibition in experiment [1] is -10.7% (inactive); in experiment [3], -55.5% (inactive); in experiment [7], 9.08% (inactive); in experiment [8], 7.03% (inactive). The inhibition of aggregation in experiment [2] is -5.6% (inactive). For the same molecule, the values for the nuclei count in experiment [2] and in experiment [3] were 119% and 127%, respectively. Also, in experiment [4], the fluorescence slope was -0.39 (inactive). Also, the NADPH fluorescence slope in experiment [5] is -9.4e-06 (inactive). Also, the slope in experiment [6] was 0.00336 (inactive).
Take `CCOCCCNC(=O)C(c1ccccc1)N(Cc1ccc2c(c1)OCO2)C(=O)CNC(C)=O` (centres undefined): the cell count in experiment [1] stood at 220. Moreover, the inhibition in experiment [1] was 10.9% (inactive); in experiment [3], -63.6% (inactive); in experiment [7], 10.2% (inactive); in experiment [8], 16.2% (inactive). Moreover, the inhibition of aggregation in experiment [2] was 0.6% (inactive). Moreover, the nuclei count in experiment [2] turned out to be 94.8%; in experiment [3], 95.1%. In experiment [4], the fluorescence slope was -0.562 (inactive). The NADPH fluorescence slope in experiment [5] is -2.1e-05 (inactive). Besides, the slope in experiment [6] was 0.00624 (inactive).
As for `Cc1ccc(C)n1-n1c(C)nc2sc(-c3ccccc3)cc2c1=O`, the cell count in experiment [1] is 419. Further, the inhibition in experiment [1] was -0.6% (inactive); in experiment [3] it was -143% (inactive); in experiment [7], -68% (inactive); in experiment [8] it was -272% (inactive). The inhibition of aggregation in experiment [2] is -8.2% (inactive). The nuclei count in experiment [2] is 85.3%; in experiment [3], 109%. For the same molecule, the fluorescence slope in experiment [4] is -0.363 (inactive). For the same molecule, in experiment [5], the NADPH fluorescence slope is 3.8e-06 (inactive). The slope in experiment [6] is 0.00611 (inactive).
For the molecule `CCN(C(C)=O)c1nnc(CSc2nc3ccccc3s2)s1`, the cell count in experiment [1] came to 531. The inhibition in experiment [1] was -15.2% (inactive); in experiment [3], -11.6% (inactive); in experiment [7] it was -76.7% (inactive); in experiment [8], -233% (inactive). In experiment [2], the inhibition of aggregation is 10.2% (inactive). Also, the nuclei count in experiment [2] came out at 96.4%; in experiment [3], 119%. The fluorescence slope in experiment [4] is -0.475 (inactive). Further, the NADPH fluorescence slope in experiment [5] is 2.8e-05 (inactive). In experiment [6], the slope was 0.00523 (inactive).

For the origin of these results see PubChem BioAssay.
